An excerpt weighted towards active compounds, which were near 1.1% of everything screened.
Tb PGK inh: T. brucei PGK inhibition. P07378. PGK/GAPDH coupled, Kinase-Glo luminescence, 60 min. Potency, µM (highest dose often 57.5 µM), inactives show at the highest dose activity change, negative = inhibition, hits mostly inhibitors. 380,000 tested, 0.043% active; also: % is scaled to controls: 0 for no effect and ±100 for the full control effect; nearly all actives have a fitted effect of over 60% in size
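Recombinant glycosomal PGK reaction used 1,3-bisphosphoglycerate generated in-well by GAPDH (100nM final) in 100mM TEA pH 7.6, 5mM MgCl2, 0.01% Tween-20. After 60 minutes at room temperature, ATP was read by Kinase-Glo Plus luminescence end-point.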
Tb PFK inh: blocks T. brucei phosphofructokinase; O15648; T. brucei PFK, ADP-Glo luminescence; Potency, µM (titrated, usually from 57.5 µM), for inactives: at the highest dose activity, negative = inhibition, actives largely listed as inhibitors; 330,000 tested, 0.17% active; AID 485367;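 also: 0% = uninhibited 1x PFK enzyme wells and -100% = no-enzyme wells; nearly all actives have a fitted effect of over 60% in size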
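Activity is normalized to no-enzyme wells (full inhibition) and 1.25 nM enzyme wells (no inhibition). Reaction: 0.5 mM F6P, 0.1 mM ATP, 45 min RT, ADP-Glo luminescence; concentration-response curves fitted and classed by quality.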
VDR inh: vitamin D3 receptor (human) inhibition | VDR-SRC2-3 peptide fluorescence polarization, 2 h | P11473 | AID 504847 | Potency, µM, without a hit: max response, negative = inhibition, usual class: inhibitors | 400,000 tested, 0.93% active; also: % is scaled to controls: 0 for no effect and ±100 for the full control effect
Target sequence (P11473 whole entry, looked up): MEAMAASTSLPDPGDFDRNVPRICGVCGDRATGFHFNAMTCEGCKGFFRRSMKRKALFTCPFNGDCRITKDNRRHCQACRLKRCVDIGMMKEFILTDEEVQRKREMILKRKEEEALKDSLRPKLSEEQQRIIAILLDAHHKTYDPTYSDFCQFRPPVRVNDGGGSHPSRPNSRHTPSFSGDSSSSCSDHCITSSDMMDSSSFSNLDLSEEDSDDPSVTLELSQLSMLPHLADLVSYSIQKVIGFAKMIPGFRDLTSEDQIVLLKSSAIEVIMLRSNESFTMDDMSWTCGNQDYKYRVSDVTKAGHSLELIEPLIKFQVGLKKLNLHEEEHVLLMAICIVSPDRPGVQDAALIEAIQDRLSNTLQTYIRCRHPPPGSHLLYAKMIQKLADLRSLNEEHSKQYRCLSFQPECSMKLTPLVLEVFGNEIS
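FP read-out; VDR + SRC2-3 coactivator peptide; 23 nl compound by pintool; 2 h RT incubation; reagents held at 4 deg C, protected from light.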
GLS inhibitor: inhibitors of human glutaminase (GLS); Potency, µM (doses to about 45.5 µM), inactives show at the top dose activity change, negative = inhibition, actives largely listed as inhibitors; 410,000 tested, 0.21% active; GLS enzymatic activity, qHTS titration; O94925; also: % is scaled to controls: 0 for no effect and ±100 for the full control effect
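Assay buffer: 45 mM KH2PO4 pH 8.2, 0.02% Tween-20. hKGA acts on L-glutamine (1 mM solution added); product glutamate is reported by an oxidase/peroxidase Amplex Red coupling, with fluorescence taken at baseline and 30 min.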
Pin1 inh: human Pin1 inhibition. Q13526. Pin1 FP peptide displacement, HiFluor488, 10 min. Potency, µM (titrated, usually from 115 µM), without a hit: at the top dose activity, negative = inhibition, usual class: inhibitors. 390,000 tested, 0.009% active; active = well fitted inhibition curve with a large enough effect in the polarisation, with a control signal flat, not every such curve was filed as active; inconclusive = small, poorly fitted or top-dose-only effect, or effect the other way, or a change in a side signal; inactive = no such curve, though single readings can be large or run the other way; the % refers to the polarisation; also: % is scaled to controls: 0 for no effect and ±100 for the full control effect
Target sequence (Q13526 whole entry, looked up): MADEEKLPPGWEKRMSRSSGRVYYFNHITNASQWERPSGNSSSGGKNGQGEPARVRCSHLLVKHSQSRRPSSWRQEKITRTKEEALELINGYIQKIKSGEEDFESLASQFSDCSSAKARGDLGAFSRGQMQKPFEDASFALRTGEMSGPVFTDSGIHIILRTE
VDR inh confirm: inhibits human vitamin D receptor, primary hit validation | 840 tested, 89% active | Potency, µM, usual class: inhibitors | VDR-coactivator inhibition assay, qHTS confirmation | shares compounds with VDR inh | AID 602199
VDR FP: confirmation of human VDR-coactivator binding inhibitors, fluorescein label; shares compounds with VDR inh; VDR-coactivator binding, fluorescein fluorescence polarization; Potency, µM (doses to about 57.1 µM), inactives show top-dose activity change, negative = inhibition, most hits filed as inhibitors; 840 tested, 48% active
VDR bla reporter: confirmation of human vitamin D receptor inhibitors in reporter cells; shares compounds with VDR inh; VDR beta-lactamase reporter cells, FRET ratio; cells co-treated with VDR agonist LG190178; Potency, µM (highest dose often 46.1 µM), for inactives: at the highest dose activity change, negative = inhibition, most hits filed as inhibitors; 840 tested, 23% active; AID 602202; also: % is scaled to controls: 0 for no effect and ±100 for the full control effect
VDR viability: cytotoxic in counter-screen for VDR inhibitors | cytotoxicity counter-screen, cell viability, qHTS | Potency, µM (top dose mostly 48.3 µM), without a hit: top-dose activity change, negative = cytotoxicity, actives largely listed as cytotoxic | AID 602204 | 840 tested, 18% active | shares compounds with VDR inh;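 also: plate controls were DMSO for no effect and high-concentration cycloheximide for full effect; nearly all actives have a fitted effect of over 75% in size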
Active calls of the source: *; i = inactive; ? = inconclusive; . = no result given. Unless noted, calls follow the shape of the dose curve; as a rule, active = well fitted curve in the direction sought with a large enough effect; inconclusive = small, poorly fitted or top-dose-only effect, or another doubt; inactive = no such curve, though single readings can be large; an effect the other way counts as inactive or inconclusive. Potency is read from the fitted curve at half-maximal effect.

SMILES	Tb PGK inh	Tb PFK inh	VDR inh	GLS inhibitor	Pin1 inh	VDR inh confirm	VDR FP	VDR bla reporter	VDR viability
Cc1ccc(C(=O)/C=C\C(=O)c2ccc(C)cc2)cc1	3%	-21%	79µM*	-9%	6%	30*	?	?	22%
Cc1ccc(CNC(=O)/C=C/c2ccc(Br)o2)cc1	8%	-2%	-5%	6%	3%	.	.	.	.
CCOC(=O)c1cc(C)n(CC2CCC(C(=O)Nc3ccc(C)cc3)CC2)c1C (stereo unspecified)	-1%	.	7%	-11%	-2%	.	.	.	.
Cc1ccc(/C=c2\sc3nc(-c4cccnc4)nn3c2=O)cc1	-1%	7%	?	-13%	16%	2.2*	1.1µM*	3%	18%
CC1=NN(c2ccccc2)C(=O)/C1=C/C=C/c1ccccc1	i	-5%	?	-2%	6%	.	.	.	.
Cc1cccc(C)c1NC(=O)CN(Cc1ccc(Br)cc1)S(=O)(=O)c1ccccc1	0%	.	-7%	7%	0%	.	.	.	.
COc1cc(-c2nc(Cn3nnc(C(=O)Nc4ccccc4C)c3C)c(C)o2)cc(OC)c1OC	i	.	-21%	-5%	0%	.	.	.	.
COc1ccccc1NC(=O)C(OC(=O)CNC(=O)c1ccccc1)c1ccccc1 (stereo unspecified)	.	.	.	.	5%	.	.	.	.
CC1(C)C[C@@H]2C(=O)CCC3O[C@@]3(C)CCC21 (stereo partly specified)	.	.	16%	.	.	.	.	.	.
O=[N+]([O-])c1c(NCCCO)cc(Sc2ccc(Cl)cc2)c2nonc12	0%	0%	?	5%	6%	6.3*	7.1µM*	23µM*	?
O=C1CCc2cc(S(=O)(=O)NCc3ccccc3)ccc2N1	.	.	.	.	5%	.	.	.	.
CN(C)c1ccc(C=Nc2ccc(N(C)C)cc2)cc1	-15%	-3%	?	19%	4%	10*	?	6%	-11%
Cc1sc2ccccc2[n+]1CCc1ccccc1	.	.	.	.	.	11*	7.9µM*	14%	4%
O=C(/C=C/c1ccccc1)n1cnnc1SC/C=C/c1ccccc1	i	0%	40µM*	1%	1%	17*	?	12%	-5%
CCOC(=O)CN1C(=O)N[C@@H](CCc2ccccc2)[C@@H](C(=O)OC)[C@H]1C	0%	.	-21%	2%	-20%	.	.	.	.
O=C(O)CCNc1ccc(NCCC(=O)O)c2c1C(=O)c1ccccc1C2=O	?	?	7.1µM*	?	?	7.5*	28%	1%	?
O=c1c2cc(N3CCOCC3)ccc2[nH]c(=S)n1Cc1ccc(Cl)cc1	-3%	2%	0%	-13%	-10%	.	.	.	.
CC(C(=O)NC1C(=O)N2C(C(=O)O)=C(CSc3nnnn3C)CSC12)n1cc(Br)cn1 (stereo unspecified)	?	?	-15%	-8%	-20%	.	.	.	.
COc1ccc(S(=O)(=O)CC(=O)c2cc3cc(Br)ccc3oc2=O)cc1	2%	?	?	?	-6%	10*	4µM*	-26%	28%
COC(=O)[C@@H]1[C@@H](C#N)C2(c3ccccc3-c3ccccc32)N(c2ccc(Cl)cc2)N1C#N	0%	1%	25µM*	?	-4%	24*	?	?	?
COc1cccc(-c2ccc3ncnc(NCCNC(C)=O)c3c2)c1	.	.	-8%	.	.	.	.	.	.
CC(=O)c1ccc(OCC(=O)NC(=O)NC2CCCC2)cc1	-2%	.	.	1%	.	.	.	.	.
COc1ccc(C(Nc2cc(C)ccn2)c2ccc3ccc(C)nc3c2O)cc1 (stereo unspecified)	i	4%	?	-2%	2%	6.3*	3.5µM*	2%	8%
O=C1ON=C(c2ccccc2)/C1=C/c1ccc(-c2ccccc2[N+](=O)[O-])o1	i	0%	35µM*	-7%	.	7.5*	?	16µM*	23µM*
CC1=NOC(=O)/C1=C\c1ccc(-c2ccc(Cl)cc2Cl)o1	-7%	?	22µM*	-2%	?	3.8*	2.2µM*	?	?
SMILES	Tb PGK inh	Tb PFK inh	VDR inh	GLS inhibitor	Pin1 inh	VDR inh confirm	VDR FP	VDR bla reporter	VDR viability
COc1ccc(OC)c(/C=C/C(=O)N(C)CC(=O)Nc2ccc(N3CCOCC3)cc2)c1	7%	6%	-15%	31%	-10%	.	.	.	.
CC1(C)Cc2ccccc2C2=NNC(=O)C2=N1	-8%	4%	11µM*	3%	4%	?	?	-14%	?
CCCOC(=O)c1c(NC(=O)C2CCCO2)sc(C(=O)OC)c1C (stereo unspecified)	0%	?	79µM*	4%	-5%	24*	?	-5%	13%
O=C1Nc2ccccc2SC1c1ccccc1 (stereo unspecified)	i	-13%	?	-1%	-2%	.	.	.	.
O=C(c1ccccc1)N1N=C(c2ccc(F)cc2)CC1(O)C(F)(F)F (stereo unspecified)	.	7%	-6%	-1%	1%	.	.	.	.
N#CC1=C(S)N(c2ccc(F)cc2)C(c2cccs2)NC1=O (stereo unspecified)	-4%	-4%	?	-11%	-2%	.	.	.	.
Nc1ccc2c(c1)C(=O)C(=O)c1ccccc1-2	?	-20%	20µM*	-5%	?	6.7*	?	4.1µM*	2.9µM*
CCOc1cc(/C=C2/C(=O)ON=C2C)ccc1OCc1ccc(F)cc1	4%	8%	79µM*	-5%	1%	?	157%	-5%	-34%
O=c1/c(=C/c2ccccn2)sc2nc3ccccc3n12	-10%	1%	-12%	0%	.	.	.	.	.
COc1ccccc1CNc1nc(NCc2ccc3occc3c2)c2sccc2n1	.	.	.	15%	.	.	.	.	.
O=C(O)c1cc(Nc2cc(Cl)c3nonc3c2[N+](=O)[O-])ccc1O	.	-27%	3.5µM*	-7%	?	2.7*	?	3%	19%

Screening results (PubChem)
